Experiment [1] concerns Plasmodium falciparum Sir2 (PF13_0152, Sir2A). Description: Plasmodium falciparum Sir2A binding compounds – biochemical, small-molecule microarray, 635 nm fluorescence, primary screen (AID 1098).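 Note: score merges spot fluorescence intensity with its signal-to-noise ratio.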 The settings on record: fluorescence 635 nm, higher = more signal.
Experiment [2] can be described thus: probe aDKK1 binding to arrayed compounds – biochemical, biotinylated probe, 635/667 nm fluorescence, primary screen (AID 1099).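 Note: score merges 667nm spot fluorescence with signal to noise across triplicate slides; reference of the scale not given here.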 The following applies: small-molecule microarray, higher = more signal.
A short description of experiment [3]: probe aCHRDL2 binding to arrayed compounds – biochemical, biotinylated probe, 635/667 nm fluorescence, primary screen (AID 1100). The following applies: small-molecule microarray, higher = more signal.
Experiment [4] is described as follows: change in splice reporter luminescence, either direction, cell-based, HEK293, spliceosome inhibition project, primary screen (AID 1101).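 Note: HEK293 cells carrying a splicing-competent luciferase reporter gene; test concentration not given here.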 The following applies: HEK293 splicing luciferase reporter, 24 h, higher = more signal, called active from +8 up or from −8 down. For orientation: A reporter such as luciferase makes a cellular process visible.
The target in experiment [5] is Fibroblast growth factor 10 (Homo sapiens) (UniProt O15520). Description: compounds binding fibroblast growth factor 10 – biochemical, small-molecule microarray, 635 nm fluorescence, primary screen (AID 1102). The following applies: FGF10 binding, fluorescence 635 nm, higher = more signal.
Experiment [6] relates to glycogen synthase kinase-3 (GSK3A per assay name; protocol says GSK3B). Description: compounds binding glycogen synthase kinase-3 – biochemical, small-molecule microarray, 635 nm fluorescence, GSK3A, primary screen (AID 1103). Note: the record names both GSK3A and GSK3B. The following applies: fluorescence 635 nm, higher = more signal.
In experiment [7] the target is Epidermal growth factor receptor (Homo sapiens) (UniProt P00533). In words: compounds binding epidermal growth factor receptor – biochemical, small-molecule microarray, 635 nm fluorescence, primary screen (AID 1104).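 Note: score merges 667 nm emission intensity with spot signal to noise over triplicate slides.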 The following applies: EGFR binding, higher = more signal.
For experiment [8], the target named is Follistatin-related protein 3 (Homo sapiens) (UniProt O95633). In words: compounds binding follistatin-related protein 3 – biochemical, small-molecule microarray, 635 nm fluorescence, primary screen (AID 1105).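 Note: score merges emission near 667 nm and signal to noise per printed spot across three slides.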 The settings on record: FSTL3 binding, higher = more signal.
Experiment [9] deals with Dickkopf-related protein 1 (Homo sapiens) (UniProt O94907). In words: small molecules binding DKK1 protein – biochemical, small-molecule microarray, 635 nm fluorescence scan, primary screen (AID 1106).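 Note: score merges emission near 667 nm with signal to noise over three replicate slides.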 The settings on record: higher = more signal.
Experiment [10] deals with Inhibin beta A chain (activin A). In words: small molecules binding activin A – biochemical, small-molecule microarray, 635 nm fluorescence scan, primary screen (AID 1107).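 Note: mouse activin A protein probed at 4.33 µg/mL on printed slides; score merges bound-protein fluorescence near 667 nm with spot signal-to-noise.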 The following applies: INHBA, higher = more signal.

Our source for the composite z-score and z-score values is PubChem BioAssay.

Active and inactive are the calls of the source.

Sequence of Epidermal growth factor receptor (Homo sapiens) (P00533 whole entry, looked up): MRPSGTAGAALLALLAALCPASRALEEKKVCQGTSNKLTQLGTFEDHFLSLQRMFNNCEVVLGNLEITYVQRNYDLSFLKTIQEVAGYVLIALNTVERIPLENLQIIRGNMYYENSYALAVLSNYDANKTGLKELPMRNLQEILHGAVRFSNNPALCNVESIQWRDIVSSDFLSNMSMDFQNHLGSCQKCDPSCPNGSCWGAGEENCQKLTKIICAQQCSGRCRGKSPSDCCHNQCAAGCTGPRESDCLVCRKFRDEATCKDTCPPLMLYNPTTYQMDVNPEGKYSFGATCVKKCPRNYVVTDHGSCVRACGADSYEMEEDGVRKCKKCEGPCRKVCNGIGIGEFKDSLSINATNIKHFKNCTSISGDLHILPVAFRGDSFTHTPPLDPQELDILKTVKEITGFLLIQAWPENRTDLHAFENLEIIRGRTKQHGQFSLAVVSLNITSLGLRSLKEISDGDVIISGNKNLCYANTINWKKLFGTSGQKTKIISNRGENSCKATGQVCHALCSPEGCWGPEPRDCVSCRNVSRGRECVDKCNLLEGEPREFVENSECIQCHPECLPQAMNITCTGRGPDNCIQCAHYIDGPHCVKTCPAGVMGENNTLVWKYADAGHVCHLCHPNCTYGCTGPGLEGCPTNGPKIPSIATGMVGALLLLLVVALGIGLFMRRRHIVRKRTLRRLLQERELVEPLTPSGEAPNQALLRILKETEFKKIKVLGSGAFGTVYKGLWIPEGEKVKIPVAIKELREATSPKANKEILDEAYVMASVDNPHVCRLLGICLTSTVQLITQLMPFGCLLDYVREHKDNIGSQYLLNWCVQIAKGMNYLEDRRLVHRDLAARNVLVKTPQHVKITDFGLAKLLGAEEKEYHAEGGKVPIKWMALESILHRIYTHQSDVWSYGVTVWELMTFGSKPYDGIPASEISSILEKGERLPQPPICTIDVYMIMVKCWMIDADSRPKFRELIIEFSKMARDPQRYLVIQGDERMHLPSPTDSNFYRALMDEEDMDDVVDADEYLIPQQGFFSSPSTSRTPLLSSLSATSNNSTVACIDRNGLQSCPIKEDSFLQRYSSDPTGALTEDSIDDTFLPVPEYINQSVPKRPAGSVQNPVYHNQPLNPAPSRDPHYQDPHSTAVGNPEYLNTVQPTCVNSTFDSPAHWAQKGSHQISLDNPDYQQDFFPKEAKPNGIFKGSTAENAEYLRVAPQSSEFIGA
Sequence of Dickkopf-related protein 1 (Homo sapiens) (O94907 whole entry, looked up): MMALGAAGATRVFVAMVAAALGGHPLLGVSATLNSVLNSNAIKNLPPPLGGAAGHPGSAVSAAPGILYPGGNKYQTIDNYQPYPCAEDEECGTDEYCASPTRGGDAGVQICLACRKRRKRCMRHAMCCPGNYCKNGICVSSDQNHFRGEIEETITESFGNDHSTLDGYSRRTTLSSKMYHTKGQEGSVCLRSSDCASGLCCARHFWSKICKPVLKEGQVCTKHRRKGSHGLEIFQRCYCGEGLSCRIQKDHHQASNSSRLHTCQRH
Sequence of Follistatin-related protein 3 (Homo sapiens) (O95633 whole entry, looked up): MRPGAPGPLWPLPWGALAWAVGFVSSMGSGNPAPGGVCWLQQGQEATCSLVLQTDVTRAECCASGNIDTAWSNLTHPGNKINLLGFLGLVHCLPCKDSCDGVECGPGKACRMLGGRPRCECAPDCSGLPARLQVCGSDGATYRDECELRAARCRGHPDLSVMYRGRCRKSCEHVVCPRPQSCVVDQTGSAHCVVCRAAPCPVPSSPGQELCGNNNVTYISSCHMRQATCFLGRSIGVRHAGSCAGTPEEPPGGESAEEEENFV
Sequence of Fibroblast growth factor 10 (Homo sapiens) (O15520 whole entry, looked up): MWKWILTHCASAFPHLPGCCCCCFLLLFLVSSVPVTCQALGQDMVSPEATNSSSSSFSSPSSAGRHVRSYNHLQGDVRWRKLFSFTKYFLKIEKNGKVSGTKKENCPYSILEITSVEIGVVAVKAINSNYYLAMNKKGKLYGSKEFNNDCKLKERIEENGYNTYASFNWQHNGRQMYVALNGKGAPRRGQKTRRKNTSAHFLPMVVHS

For `COCC(=C=CC[C@@H](O)c1ccc(OCCO)cc1)C[C@@H](O)COCc1ccccc1`, the composite z-score in [1] is 0.804; in [2] it was -0.0148; in experiment [3], 0.548; in experiment [5], 1.52; in experiment [6], 0.611; in experiment [7] it was 0.158. The composite z-score in experiment [8] was 0.939; in experiment [9], -0.0983; in experiment [10], 1.42. For the same compound, in [4], the z-score was -1.83 (inactive).
As for `CCC[C@@H]1C=C(C(=O)OCC)[C@H](c2ccccc2)N1S(=O)(=O)c1ccc(C)cc1`, the composite z-score came to 0.58 in experiment [1]; 0.852 in experiment [2]; 1.02 in [3]; 0.977 in [5]; 1.32 in experiment [6]; 0.623 in [7]. The composite z-score in experiment [8] was 1.25; in [9] it was 0.117; in [10], 0.789. Moreover, the z-score in experiment [4] is -0.141 (inactive).
`CC(C)C[C@H]1NC(=O)[C@@H](C)NC(=O)[C@@]23C(=O)N[C@@H](Cc4ccccc4)C2[C@H](C)[C@@]2(C)O[C@H]2C3/C=C/C/C=C\CNC1=O` (stereo not given in full): the composite z-score was 1.13 in experiment [1]; -0.334 in experiment [2]; -0.585 in [3]; 0.509 in [5]; -0.164 in experiment [6]; 0.634 in experiment [7]. In addition, the composite z-score turned out to be 0.638 in experiment [8], 0.389 in experiment [9] and 1.29 in [10]. Moreover, in experiment [4], the z-score was -0.0326 (inactive).
On to `CCCCC(O)C1C=CC2C(=O)NC(=O)C2N1Nc1ccccn1` (stereo not given), for which the composite z-score in experiment [1] is 1.1; in [2], 0.0006; in experiment [3] it was -0.0537; in experiment [5], -0.0249; in experiment [6] it was 0.0652; in [7] it was 0.207. For the same compound, the figures for the composite z-score in experiment [8], in [9] and in experiment [10] were -0.404, 0.0816 and 0.555, respectively. Moreover, in experiment [4], the z-score is 2.17 (inactive).
On to `COc1ccc(C#Cc2ccc3c(c2)[C@]2(C(=O)N3)[C@H](C(=O)Nc3nc4ccccc4s3)[C@H]3C(=O)O[C@H](c4ccccc4)[C@H](c4ccccc4)N3[C@@H]2c2ccc(OCCO)cc2)cc1`, for which the composite z-score in experiment [1] is 0.937; in experiment [2], 0.72; in experiment [3], 0.766; in experiment [5], 1.17; in experiment [6] it was 1.3; in experiment [7] it was 0.209. Moreover, the values for the composite z-score in [8], in experiment [9] and in experiment [10] were 1.13, 0.629 and -0.37, respectively. Besides, in experiment [4], the z-score was -0.126 (inactive).
Regarding `COc1cc2c(cc1O)C(c1ccc(CN3CCCC3)cc1)N(Cc1ccc([N+](=O)[O-])o1)CC2` (stereo not given), the composite z-score in experiment [1] was 1.23; in experiment [2] it was -0.276; in experiment [3] it was -0.0934; in experiment [5], 0.116; in experiment [6], -0.903; in experiment [7] it was -0.0173. For the same compound, the composite z-score in experiment [8] was 0.0429; in [9], -0.299; in experiment [10] it was -0.289. Also, in [4], the z-score is 0.982 (inactive).
As to `COC(=O)C1=CC(CCCO)=CC(C2CC2)N(Cc2cccc(OC(F)(F)F)c2)C=C1C(=O)OC` (stereo not given), the composite z-score in [1] is 1.19; in [2] it was 0.0765; in experiment [3], 0.234; in [5] it was 0.107; in experiment [6], -0.363; in [7] it was -0.659. Also, the composite z-score in experiment [8] is 0.315; in [9] it was -0.59; in experiment [10], 0.674. The z-score in experiment [4] is 0.449 (inactive).
`C[C@]1(C(=O)NCC(F)(F)F)c2ccccc2C(=O)N(Cc2ccc(OC(F)(F)F)cc2)[C@H]1c1ccc(CO)cc1`: the composite z-score in [1] is 1.34; in experiment [2], -0.0378; in [3], 0.0314; in experiment [5] it was 0.155; in experiment [6], -0.507; in [7], 0.179. For the same compound, the composite z-score was -0.345 in experiment [8], 0.0106 in experiment [9] and 0.19 in experiment [10]. In addition, the z-score in experiment [4] is -0.24 (inactive).
`C=CCC(OC(C)=O)[C@@H]1[C@@H](N(Cc2ccc(-c3cccc(C(F)(F)F)c3)o2)C(=O)Cc2ccc(F)cc2)c2cc(OCCCO)ccc2N1C(=O)c1ccc2ccccc2n1` (stereo not given in full): the composite z-score in experiment [1] was -0.106; in experiment [2] it was 0.0195; in experiment [3], 0.416; in experiment [5], -0.218; in experiment [6], -1.85; in experiment [7], -0.35. For the same compound, the composite z-score is -0.281 in experiment [8], -0.0545 in [9] and 1.58 in experiment [10]. Moreover, in experiment [4], the z-score is -0.362 (inactive).
As for `COC(=O)[C@@H]1N=C(c2ccc(OCCCO)cc2)O[C@@H]1c1ccccc1CN=[N+]=[N-]`, the composite z-score is -0.418 in experiment [1]; 0.502 in experiment [2]; 1.2 in [3]; -0.648 in experiment [5]; -1.01 in experiment [6]; -0.428 in [7]. Also, the values for the composite z-score in experiment [8], in experiment [9] and in experiment [10] were -0.547, -1.36 and 0.778, respectively. Moreover, the z-score in experiment [4] was 0.0193 (inactive).
Turning to `COCCOC(=O)N1C(=O)[C@@]2(c3cc(C#CC4(O)CCCCCC4)ccc31)[C@H](c1ccc(OCCO)cc1)N1[C@H](c3ccccc3)[C@H](c3ccccc3)OC(=O)[C@H]1[C@@H]2C(N)=O`, the composite z-score in [1] was 1.37; in experiment [2] it was 0.0809; in experiment [3], 0.0419; in experiment [5], 1.14; in [6] it was 1.31; in experiment [7], 0.883. For the same compound, the composite z-score in experiment [8] was determined as 1.22; in [9], 0.617; in [10] it was 1. In experiment [4], the z-score was -1.47 (inactive).
On to `COCCOC(=O)N1C(=O)[C@@]2(c3cc(C#CC4(O)CCCCCC4)ccc31)[C@H](C(=O)N1CCc3cc(OC)c(OC)cc3C1)[C@H]1C(=O)O[C@H](c3ccccc3)[C@H](c3ccccc3)N1[C@@H]2c1ccc(O)cc1`, for which the composite z-score in experiment [1] came to 0.974; in experiment [2] it was 0.142; in experiment [3], 0.248; in experiment [5] it was 1.02; in experiment [6] it was 1.32; in experiment [7], 0.648. Moreover, the results for the composite z-score in experiment [8], in [9] and in experiment [10] were 1.02, 0.639 and 0.122, respectively. Besides, in experiment [4], the z-score was 0.543 (inactive).
Take `CCOC(=O)C1=CCC(c2cc3ccccc3[nH]2)N(S(=O)(=O)c2ccccc2[N+](=O)[O-])C1` (stereo not given): the composite z-score in experiment [1] is 0.984; in experiment [2], 0.225; in [3], -0.006; in experiment [5], 0.696; in [6], 0.565; in experiment [7], -0.106. Further, the composite z-score is 0.319 in experiment [8], -0.117 in experiment [9] and 0.722 in [10]. Moreover, the z-score in [4] is -0.365 (inactive).
For `COCC(=C=CC[C@@H](O)c1cccc(OCCO)c1)C[C@@H](O)COCc1ccccc1`, the composite z-score was 0.264 in [1]; 0.613 in experiment [2]; 0.67 in experiment [3]; 1.4 in [5]; 1.19 in experiment [6]; -0.623 in experiment [7]. Moreover, the values for the composite z-score in [8], in experiment [9] and in experiment [10] were 0.416, -0.267 and 0.717, respectively. Moreover, the z-score in [4] was -0.51 (inactive).
